Results from PubChem BioAssay (NCI).
About 79,000 compounds went through this panel and 15% of them were active in at least one assay; those are over-represented in the sample as a whole. The source made the active and inactive calls. Rule as the data show it: active = growth inhibition above about 70%; inactive = the rest.

Tests used:
[1] = NCI Yeast Anticancer Drug Screen. Data for the rad52 strain (AID 147);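 also: 0% = growth of vehicle-treated control cultures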; conditions: S. cerevisiae rad52 mutant growth inhibition, stronger effect = higher value
How it was run: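 Inhibition of yeast growth, referenced to vehicle controls, was the measured output for a strain with defective DNA damage repair.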

[2] = NCI Yeast Anticancer Drug Screen. Data for the wt1 strain (AID 149);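 also: 0% = growth of vehicle-treated wt1 cultures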; conditions: S. cerevisiae wt1 strain (SPY 50644) growth inhibition, stronger effect = higher value
How it was run: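 wt1 yeast, compound-treated; % growth inhibition vs vehicle control.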

[3] = NCI Yeast Anticancer Drug Screen. Data for the rad50EPP+ strain (AID 151);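 also: 0% = growth of vehicle-treated control cultures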; conditions: S. cerevisiae rad50 mutant strain, stronger effect = higher value
How it was run: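 Genetically defined yeast (rad50EPP+, DNA damage repair alteration) is grown with compound, and inhibition of growth is expressed relative to vehicle-treated controls.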

[4] = NCI Yeast Anticancer Drug Screen. Data for the rad50 strain (AID 155);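 also: 0% = growth of vehicle-only cultures of the same strain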; conditions: S. cerevisiae rad50 strain growth inhibition, stronger effect = higher value
How it was run: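 Genetically altered yeast (DNA repair pathway); compound treatment; growth inhibition vs vehicle ctrl.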

[5] = NCI Yeast Anticancer Drug Screen. Data for the mec2-1 strain (AID 157); conditions: S. cerevisiae mec2-1 strain, stronger effect = higher value
How it was run: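 Each compound was tested on mec2-1 yeast, a strain altered in DNA damage repair or cell cycle control. Growth inhibition is reported relative to vehicle.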

[6] = NCI Yeast Anticancer Drug Screen. Data for the rad14 strain (AID 159);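 also: 0% = growth of vehicle-treated control cultures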; conditions: S. cerevisiae rad14 strain growth inhibition, stronger effect = higher value
How it was run: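 Test compounds were applied to a repair-deficient yeast strain. Its growth was then compared with that of cultures given vehicle alone, and inhibition was expressed relative to those controls.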

[7] = NCI Yeast Anticancer Drug Screen. Data for the sgs1 mgt1 strain (AID 161);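 also: 0% = growth of cultures given vehicle only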; conditions: S. cerevisiae sgs1 mgt1 strain, stronger effect = higher value
How it was run: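 Read-out: growth inhibition vs vehicle controls. Cells: mutant yeast strain deficient in DNA damage repair.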

[8] = NCI Yeast Anticancer Drug Screen. Data for the CLN2oe strain (AID 163);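 also: 0% = growth of vehicle-only control cultures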; conditions: S. cerevisiae CLN2oe strain, stronger effect = higher value
How it was run: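 First, the altered yeast strain was treated with each compound; second, its growth was measured; finally, inhibition was derived by comparison with vehicle controls.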

[9] = NCI Yeast Anticancer Drug Screen. Data for the cln2 rad14 strain (AID 165);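 also: 0% = growth equal to vehicle treated cultures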; conditions: S. cerevisiae cln2 rad14 strain, stronger effect = higher value
How it was run: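 Test compounds were added to cln2 rad14 yeast cultures; inhibition of growth was then determined by comparison with vehicle treatment.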

[10] = NCI Yeast Anticancer Drug Screen. Data for the bub3 strain (AID 167); conditions: S. cerevisiae bub3 mutant strain, stronger effect = higher value
How it was run: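 Yeast carrying a defined mutation is treated with each compound, and growth is compared with that of vehicle-exposed cells to give inhibition.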

[11] = NCI Yeast Anticancer Drug Screen. Data for the wt2 strain (AID 169);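 also: 0% = growth of vehicle-treated yeast cultures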; conditions: S. cerevisiae wt2 strain growth inhibition, stronger effect = higher value
How it was run: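 The panel's yeast strains carry defined changes in DNA repair or cell cycle genes. Each strain is grown with compound, and growth loss is scored relative to vehicle.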

[12] = NCI Yeast Anticancer Drug Screen. Data for the mlh1 strain (AID 171);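 also: 0% = growth of vehicle-treated control cultures of the same strain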; conditions: S. cerevisiae mlh1 strain growth inhibition, stronger effect = higher value
How it was run: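 Inhibition values reflect reduced yeast growth in the presence of compound, referenced to vehicle controls, using a strain chosen for its alteration in DNA repair or cell cycle control.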

[13] = NCI Yeast Anticancer Drug Screen. Data for the sgs1 strain (AID 173);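 also: 0% = growth of vehicle-only control cultures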; conditions: S. cerevisiae sgs1 mutant, stronger effect = higher value
How it was run: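 Vehicle-treated cultures served as reference for growth inhibition of a yeast strain altered in DNA damage repair or cell cycle control after compound exposure.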

[14] = NCI Yeast Anticancer Drug Screen. Data for the mlh1 rad18 strain (AID 175); conditions: S. cerevisiae mlh1 rad18 strain growth inhibition, stronger effect = higher value
How it was run: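 Inhibition values reflect reduced growth of mutant yeast versus vehicle-treated controls following compound exposure; the mutations affect DNA damage repair.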

[15] = NCI Yeast Anticancer Drug Screen. Data for the rad18 strain (AID 177); conditions: S. cerevisiae rad18 mutant growth inhibition, stronger effect = higher value
How it was run: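 Steps: expose repair-mutant yeast to compound; measure growth; express as inhibition relative to vehicle control.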

[16] = at 5.0 µM (retest, dose inferred, filed as 0.5)
[17] = at 50.0 µM (retest, dose inferred, filed as 5.0)

Measured: growth inhibition

OCCNCCOc1ccc(/C(=C(/Cl)c2ccccc2)c2ccccc2)cc1
inactive: [1]; at 1.2 µM -38% | [1]; at 3.7 µM -36% | [1]; at 11.0 µM -20% | [2]; at 1.2 µM -25% | [2]; at 3.7 µM -26% | [2]; at 11.0 µM -3% | [3]; at 1.2 µM -34% | [3]; at 3.7 µM -28% | [3]; at 11.0 µM -56% | [4]; at 1.2 µM 12% | [4]; at 3.7 µM 1% | [4]; [16] 40% | [4]; at 11.0 µM 29% | [5]; at 1.2 µM -28% | [5]; at 3.7 µM -32% | [5]; [16] 3% | [5]; at 11.0 µM -2% | [6]; at 1.2 µM -9% | [6]; at 3.7 µM -8% | [7]; [16] 36% | [8]; at 1.2 µM -13% | [8]; at 3.7 µM 0% | [8]; at 11.0 µM 25% | [9]; [16] 59% | [10]; at 1.2 µM -8% | [10]; at 3.7 µM -5% | [10]; [16] 32% | [10]; at 11.0 µM 13% | [11]; at 1.2 µM -47% | [11]; at 3.7 µM -48% | [11]; at 11.0 µM -6% | [12]; at 1.2 µM 7% | [12]; at 3.7 µM 12% | [12]; at 11.0 µM 67% | [13]; at 1.2 µM -15% | [13]; at 3.7 µM -23% | [13]; at 11.0 µM 32% | [14]; [16] 43% | [15]; at 1.2 µM -8% | [15]; at 3.7 µM -6% | [15]; at 11.0 µM 24%
active: [1]; at 33.0 µM 98% | [1]; at 100.0 µM 97% | [2]; at 33.0 µM 98% | [2]; at 100.0 µM 97% | [3]; at 33.0 µM 70% | [3]; at 100.0 µM 98% | [4]; at 33.0 µM 98% | [4]; [17] 98% | [4]; at 50.0 µM 87.1% | [4]; at 100.0 µM 97% | [5]; at 33.0 µM 98% | [5]; [17] 99% | [5]; at 50.0 µM 94.3% | [5]; at 100.0 µM 97% | [6]; at 11.0 µM 76% | [6]; at 33.0 µM 98% | [6]; at 100.0 µM 97% | [7]; [17] 98% | [7]; at 50.0 µM 93.8% | [8]; at 33.0 µM 99% | [8]; at 100.0 µM 98% | [9]; [17] 98% | [9]; at 50.0 µM 93.2% | [10]; at 33.0 µM 99% | [10]; [17] 99% | [10]; at 50.0 µM 92.7% | [10]; at 100.0 µM 97% | [11]; at 33.0 µM 98% | [11]; at 100.0 µM 97% | [12]; at 33.0 µM 98% | [12]; at 100.0 µM 98% | [13]; at 33.0 µM 98% | [13]; at 100.0 µM 98% | [14]; [17] 99% | [14]; at 50.0 µM 90% | [15]; at 33.0 µM 98% | [15]; at 100.0 µM 98%

COc1ccc(/C=C2\SC(=S)N(C=C3C(=O)NC(=S)NC3=O)C2=O)cc1OC
inactive: [1]; at 1.2 µM 12% | [1]; at 3.7 µM 15% | [1]; at 11.0 µM 47% | [2]; at 1.2 µM 4% | [2]; at 3.7 µM 6% | [2]; at 11.0 µM 25% | [3]; at 1.2 µM 0% | [3]; at 3.7 µM 7% | [3]; at 11.0 µM 37% | [3]; at 33.0 µM 56% | [3]; at 100.0 µM 59% | [4]; at 1.2 µM 3% | [4]; at 3.7 µM 3% | [4]; [16] -2% | [4]; at 11.0 µM 37% | [4]; [17] 65% | [4]; at 50.0 µM 49.8% | [5]; at 1.2 µM 10% | [5]; at 3.7 µM 14% | [5]; [16] -16% | [5]; at 11.0 µM 58% | [6]; at 1.2 µM 6% | [6]; at 3.7 µM 15% | [6]; at 11.0 µM 52% | [7]; [16] -6% | [8]; at 1.2 µM -11% | [8]; at 3.7 µM -1% | [8]; at 11.0 µM 39% | [9]; [16] -25% | [9]; [17] 33% | [9]; at 50.0 µM 37.6% | [10]; at 1.2 µM 6% | [10]; at 3.7 µM 8% | [10]; [16] 3% | [10]; at 11.0 µM 33% | [10]; at 33.0 µM 60% | [10]; [17] -1% | [10]; at 50.0 µM 44.3% | [10]; at 100.0 µM 59% | [11]; at 1.2 µM 1% | [11]; at 3.7 µM 7% | [11]; at 11.0 µM 52% | [12]; at 1.2 µM 0% | [12]; at 3.7 µM 10% | [12]; at 11.0 µM 51% | [13]; at 1.2 µM 11% | [13]; at 3.7 µM 29% | [13]; at 11.0 µM 61% | [14]; [16] 7% | [14]; [17] 69% | [14]; at 50.0 µM 68.3% | [15]; at 1.2 µM 16% | [15]; at 3.7 µM 34% | [15]; at 11.0 µM 60%
active: [1]; at 33.0 µM 83% | [1]; at 100.0 µM 89% | [2]; at 33.0 µM 79% | [2]; at 100.0 µM 94% | [4]; at 33.0 µM 80% | [4]; at 100.0 µM 88% | [5]; at 33.0 µM 91% | [5]; [17] 75% | [5]; at 50.0 µM 77.8% | [5]; at 100.0 µM 93% | [6]; at 33.0 µM 85% | [6]; at 100.0 µM 92% | [7]; [17] 76% | [7]; at 50.0 µM 85.8% | [8]; at 33.0 µM 85% | [8]; at 100.0 µM 90% | [11]; at 33.0 µM 92% | [11]; at 100.0 µM 95% | [12]; at 33.0 µM 89% | [12]; at 100.0 µM 89% | [13]; at 33.0 µM 94% | [13]; at 100.0 µM 93% | [15]; at 33.0 µM 82% | [15]; at 100.0 µM 89%
